Several values for one entry are separate records, joined by “and”; a condition that tells them apart may be missing. Identical values can stand only once. Screen size: about 360,000 compounds; about 17,000 (4.7%) were called active. Roughly 5% stayed inconclusive and do not appear here. No stated cut-off is given here; in the data, active means activity change below about -50%; inconclusive means mostly about -30% to -49%; inactive means weaker than that. Only a selection was taken, and actives are over-represented in it overall.
Assay: qHTS for Inhibitors of Inflammasome Signaling: IL-1-beta AlphaLISA Primary Screen
Conditions: THP-1 LPS/ATP IL-1B secretion, 16 h; at 57.5 µM, active compounds read low
In short: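 Secreted IL-1B measured by AlphaLISA bead assay after 16 h compound exposure of THP-1 cells; compounds (final up to 57.5 uM) added 1 h before LPS (250 ng/mL) and ATP (1.25 mM) stimulation; lower signal means less secretion.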
On the % scale 0 is the no-effect control and ±100 the full control effect.

Activity change, active:
Cc1ccc(/C=C2/SC(=S)N(CCC(=O)NCCCN3CCOCC3)C2=O)cc1 -83.3%
COc1ccc(N2C(=O)C3C(C2=O)C(C(=O)c2ccccc2)N2CCCC32)cc1 (configuration not stated) -82.1%
Cc1cc(C(=O)N/N=C\C(Br)=C\c2ccccc2)c(C)o1 -99%
CNCC[C@H](Oc1ccc(C(F)(F)F)cc1)c1ccccc1 -68.4%
O=C1NC[C@@H](c2ccccc2)OC(=O)[C@H](Cc2ccc(F)cc2)CC/C=C/C[C@H]1CC(=O)N(CCO)Cc1ccccc1 -57.4%
COCCN(C(=O)C(C)C)c1nnc(-c2ccc(C(C)(C)C)cc2)s1 -83.8%
COc1ccc(-c2nc3cnccn3c2NC2CCCCC2)cc1-c1cccc(Cl)c1 -76.6% and -52.7%
COc1ccc(CCNc2nc(-c3cccc(NC(C)=O)c3)cs2)cc1OC -53.6%
Cc1cc(Nc2ccc(N3CCOCC3)cc2)c2cccc(C)c2n1 -91.7%
Cc1ccc(C(=O)Nc2ccccc2-c2ccccc2)cc1S(=O)(=O)Nc1ccccc1 -69.2%
COc1cccc2cc(C(=O)NCc3ccc(C)cc3)c(=N)oc12 -59.4%
C/C(=N\NC(=O)NC1CCCCC1)c1ccc(OC(F)F)cc1OC(F)F -80.5%
O=C(CCc1ccccc1)Nc1ncc([N+](=O)[O-])s1 -59.9%
CCN(CC)S(=O)(=O)c1ccc(N2CCCC2)c(NC(=O)c2ccc([N+](=O)[O-])o2)c1 -86.5%
O=C(CSc1cccc2cccnc12)N/N=C/c1cccnc1 -96.5%
CCOC(=O)c1c(-c2ccccc2)oc2cc(Br)c(O)c(C=O)c12 -98%
COc1ccc(OC)c(/C=C/C(=O)c2ccc3c(c2)OCO3)c1 -97.2%

Activity change, inactive:
O=C(NCc1ccccc1)C1c2ccccc2OCC(=O)N1CCCN1CCOCC1 (configuration not stated) 89.8%
Nn1c(SCC(=O)Nc2nccs2)nncc1=O 9.24%
Cc1c(OC(C)C(=O)N[C@@H](Cc2ccccc2)C(=O)O)ccc2c3c(c(=O)oc12)CCCC3 (some centres not stated) 11.6%
CCC(CC)COC(=O)C1=C(C)NC(=O)NC1c1ccc([N+](=O)[O-])cc1 (configuration not stated) -2.87%
COc1cccc(CNC(=O)c2n[nH]c3ccccc23)c1 -5.24%
Cc1ccccc1-c1cc(C(=O)NCC2CC2)n(CC2CC(c3cccnc3)=NO2)n1 (configuration not stated) -18.9%
O=C(N[C@@H](Cc1c[nH]c2ccccc12)C(=O)O)OCC1c2ccccc2-c2ccccc21 4.34%
CS(=O)(=O)c1sc(C(=O)NC(=S)Nc2ccc(OC(F)(F)F)cc2)c2c1C=CCC2 21.9%
CCc1ccccc1NC(=O)[C@@H]1CCC(=O)N1C1OC(=O)c2c1ccc(OC)c2OC (some centres not stated) -9.95%
O=C(Nc1ccncc1)c1ccc([N+](=O)[O-])cc1Cl -15%
CC(=O)OC1CCC2(C)C(=CCC3C4CC(=O)N(O)C(=O)C4(C)CCC32)C1 (configuration not stated) -9.48%
O=C(CC1SC(N2CCCC2)=NC1=O)Nc1ccc(C(=O)NCCc2ccc(F)cc2)cc1 (configuration not stated) 17.8%
Cc1cc(C)c2cc(C#N)c(N3CCNCC3)nc2c1 -29.2%
CN(C)C(CNC(=O)c1cc2ccccc2o1)c1ccccc1 (configuration not stated) -4.24%
Cc1nnc(NC(=O)C(c2ccccc2)c2ccccc2)s1 -5.78%
Nc1nc2c(ncn2[C@@H]2O[C@H](CNS(=O)(=O)N3CCc4ccccc4C3)[C@@H](O)[C@H]2O)c(=O)[nH]1 0.653%
CC(C)NC(=O)C1(C)CCCCN1Cc1cccc(C(F)(F)F)c1 (configuration not stated) 12.4%
Cc1nn(-c2ccccn2)c2c1C(c1ccncc1)C1=C(CC(C)(C)CC1=O)N2 (configuration not stated) -7.64%
Cc1nnc(N(Cc2ccco2)C(=O)c2ccno2)s1 -16.2%
Cc1cc(C(=O)O)ccc1[N+](=O)[O-] -16.6%
CC(=O)c1c(C)[nH]c(C(=O)COC(=O)c2cccs2)c1C 17.9%
COC(=O)c1sccc1N/N=C(\C)c1ccc(F)c(Cl)c1 13.1%
CC(C)(C)OC(=O)NCCCCCNC(=O)c1nc[nH]c1C(=O)NCc1ccccc1 11%
CC1(C(=O)NCc2ccc3c(c2)OCO3)CCN1C(=O)Cc1cccs1 (configuration not stated) -5.2%
OCC(CO)(CO)NCc1ccc(-c2ccccc2)cc1 6.61%
COc1ccccc1NC(=O)CC(NCCN(C)C)C(=O)O (configuration not stated) 12.6%
Cc1ccc(C(=O)Nc2nc(N)n(-c3ccccc3)n2)cc1 -8.07%
O=[N+]([O-])c1cccc(S(=O)(=O)NCc2ccccn2)c1 11.4%
CCN(CC(=O)Nc1c(F)cccc1F)C(=O)c1ccc(-c2ccc(C(C)=O)cc2)o1 -9.45%
CC1(C(=O)NS(=O)(=O)c2ccccc2)CCN1C(=O)C/C=C/c1ccccc1 (configuration not stated) -5.77%
O=C(c1cc(COc2ccc(F)c(F)c2)on1)N1CCOCC1 -28.7%
CC(=O)OCC(COC(C)=O)OC(C)=O 12.6%
CCOc1cc(-c2cc(-c3ccc(OC)cc3)nc(N)c2C#N)ccc1O -3.59%
C[C@H]1CN([C@@H](C)CO)C(=O)CCCn2cc(nn2)CO[C@@H]1CN(C)S(=O)(=O)c1ccccc1C#N 4.98%
C=CCc1ccc(OCC(O)CN2CCN(Cc3ccccc3)CC2)c(OC)c1 (configuration not stated) -7.39%
CCOc1ccc(CCNC(=O)Nc2ccccc2)cc1OCC 30.9%
O=C(CN1CCN(Cc2ccccc2)CC1)Nc1ccc(F)c(F)c1 -7.81%
CC1(C(=O)NS(=O)(=O)Cc2cccc(Cl)c2)CCN1C(=O)Cc1ccc(Cl)cc1Cl (configuration not stated) -21.1%
O=C(OCc1cc(Cl)ccc1OC(F)F)c1cccnc1 26%
CCc1c(-c2ccc(F)cc2)ncn1Cc1cccc(-c2ccccc2)c1 4.55%
O=C(Cc1ccc([N+](=O)[O-])cc1)NCCS(=O)(=O)N1CCN(c2ccccc2)CC1 16.3%
CN(Cc1ccccc1)C(=O)CSc1nc2ccccc2[nH]1 -8.05%
COc1ccc(NC(=S)Nc2ccc(S(N)(=O)=O)cc2)c(C)c1 -12.2%
CC(=O)Nc1ccc(C(=O)Nc2cc(S(=O)(=O)N3CCOCC3)ccc2N2CCOCC2)cc1 -12.6%
CC(=O)Nc1ccc(CN2CCC(Oc3ccc(C(=O)N4CCCC4)cc3)CC2)cc1 20.8%
NNC(=O)C1CCCn2c1nc1sc3c(c1c2=O)CCCC3 (configuration not stated) 0%
O=S(=O)(Nc1ccc2ccccc2c1)N1CCCCC1 -5.44%
O=C(c1ccccc1)N1CCN(c2cc(-c3ccccc3)nc3cc(-c4cccc(Cl)c4)nn23)CC1 15.2%
O=C(Cc1ccc(Cl)cc1)c1ccccc1 -14.1%
CC(C)Cc1nnc(N)s1 -2.84%
COC(=O)Cn1cc(/C=C/[N+](=O)[O-])c2ccccc21 -27.5%
CN(C(=O)CN1CCN(c2cc(-c3ccc(OCc4ccccc4)cc3)ncn2)CC1)c1ccccc1 8.46%
Cc1ccc(OCC(=O)Nc2ccccc2C(=O)NC2CC2)cc1C 0%
O=C(CCCCCn1c(=S)[nH]c2ccsc2c1=O)NC1CCCCC1 7.06%
CCc1nc2c(OCC(N)=O)cccn2c1N(C)C(=O)c1ccc(OC)cc1 3.49%
Cc1cccn2c(=O)c(/C=C(\C#N)S(=O)(=O)c3ccc(Cl)cc3)c(N3CCC(C(N)=O)CC3)nc12 0%
OC(c1ccccc1)c1nc(-c2cnc3ccccc3c2)cs1 (configuration not stated) 32.8%
Cc1ccnc(NC(=O)c2ccoc2C)c1 -8.69%
Cc1cc(C)c2[nH]c(=O)c(C(c3nnnn3Cc3ccc4c(c3)OCO4)N3CCCC3)cc2c1 (configuration not stated) -10.3%
CC(=O)NCC(O)c1ccc([N+](=O)[O-])cc1 (configuration not stated) 0.816%
CCCC(O)(c1ccc(OC)cc1)C(CN(C)C)c1ccccc1 (configuration not stated) -9.06%
CCNC(=O)c1ccc(OCC(=O)Nc2ccc(F)cc2)c(OC)c1 -5.56%
Cc1cc(C(=O)NC2CCN(Cc3ccccc3)CC2)n[nH]1 -8.74%
CCCCCn1nnnc1C1c2ccccc2C(=O)N1Cc1ccco1 (configuration not stated) 0%
Cc1noc(C)c1COc1ccc(C(=O)NCCOc2ccccc2)cc1 -10.6%
Cc1noc(C)c1NC(=O)N(C)C[C@@H]1Oc2cc(Br)ccc2S(=O)(=O)N([C@@H](C)CO)C[C@H]1C -11.1%
CCOC(=O)C(Cc1ccc(N)cc1)N1C(=O)c2ccccc2C1=O (configuration not stated) 12.1%
CC(=O)Nc1ccc(S(=O)(=O)Nc2ccc(N3CCCCC3)cc2)cc1 0%
CCCCCNC(=O)C(c1ccc(OC)cc1)n1c(=O)c(-c2ccccc2)nc2ccccc21 (configuration not stated) -10.4%
CCOC(=O)N1CCC(NC(=O)Cn2cc3c(n2)CCCCC3)CC1 2.25%
CCCNC(=O)c1cc(C2CCCCN2S(=O)(=O)c2ccc(C#N)cc2)on1 (configuration not stated) -18.6%
Cc1cc([N+](=O)[O-])ccc1NC1CCCC1 -6.41%
CCc1ccc2c(c1)NC(=O)C2(C)Cc1ccc(OC(F)(F)F)cc1 (configuration not stated) -20.9%
O=C(CN(C(=O)CCC(=O)Nc1nccs1)c1ccc(F)cc1)NCc1ccc2c(c1)OCO2 -10.1%
CCCOc1ccc(F)cc1-c1cc(C(=O)Nc2ccc(F)c(Cl)c2)[nH]n1 -11.9%

From PubChem BioAssay AID743279 (National Center for Advancing Translational Sciences (NCATS), 2014)
